Results filed as inconclusive are left out. Active and inactive are the calls of the source. The calls were made as follows, unless noted: active = hit-call score of the fitted dose curve at least 0.9, where 1 is the maximum; inactive = score below 0.9.
Columns and labels:
[1] = molecular target: Paired box protein Pax-6 (Homo sapiens) (UniProt P26367); experiment: ATG_Pax6_CIS: Attagene CIS-FACTORIAL HepG2 Assay for human Paired Box 6 (PAX6) (AID 2282956); conditions: HepG2 CIS-FACTORIAL PAX6 reporter transcription, RNA readout; actives raise or lower the signal
How it was run: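 DMSO-referenced bidirectional fits of reporter mRNA fluorescence; HepG2 with transient cis-promoter MRTUs, 24 h post-dose, RT-PCR plus capillary electrophoresis detection.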

[2] = ATG_PPRE_CIS: Attagene CIS-FACTORIAL HepG2 Assay for human Peroxisome Proliferator-activated Response Element (PPRE) (AID 2282958); conditions: HepG2 PPRE cis-element reporter, Attagene transcription factor profiling; actives raise or lower the signal
How it was run: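 Measured endpoint: PPRE-controlled reporter mRNA, detected by RT-PCR and capillary electrophoresis fluorescence, from transiently transfected HepG2 cells 24 h after dosing. Curves fitted in both directions using DMSO baseline.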

[3] = ATG_RORE_CIS: Attagene CIS-FACTORIAL HepG2 Assay for human RAR-related Orphan Receptor Element (RORE) (AID 2282959); conditions: HepG2 Attagene cis-factorial RORE reporter, mRNA; actives raise or lower the signal
How it was run: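 Transiently transfected HepG2 reporter cells were treated 24 h. Reporter transcripts were detected by RT-PCR and capillary electrophoresis, with bidirectional fitting against DMSO.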

[4] = ATG_Sox_CIS: Attagene CIS-FACTORIAL HepG2 Assay for human SRY-box transcription factor (SOX) (AID 2282960); conditions: HepG2 Attagene cis-factorial SOX reporter, mRNA; actives raise or lower the signal
How it was run: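 Gain- or loss-of-signal endpoint, fitted bidirectionally with DMSO as negative control. Based on reporter mRNA from transfected HepG2 cells harvested 24 h post-treatment and quantified via RT-PCR and capillary electrophoresis.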

[5] = molecular target: Transcription factor Sp1 (Homo sapiens) (UniProt P08047); experiment: ATG_Sp1_CIS: Attagene CIS-FACTORIAL HepG2 Assay for human Specificity Protein 1 (Sp1) (AID 2282961); conditions: HepG2 Sp1 cis-reporter transcription, actives raise or lower the signal
How it was run: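 Endpoint reflects endogenous Sp1 transcriptional activity, not an exogenous fusion protein: HepG2 cells with transfected cis-regulated reporters, 24 h dosing, RT-PCR/capillary electrophoresis mRNA read-out, DMSO-normalised bidirectional fit.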

[6] = ATG_SREBP_CIS: Attagene CIS-FACTORIAL HepG2 Assay for human Sterol Regulatory Element Binding (SREBP) (AID 2282962); conditions: HepG2 Attagene cis-factorial SREBP reporter, mRNA; actives raise or lower the signal
How it was run: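 In this cis-format assay, HepG2 liver cells express reporters controlled by promoter elements responsive to native transcription factors. Exposure lasts 24 h; reporter mRNA fluorescence from capillary electrophoresis gives the signal, fitted bidirectionally against DMSO.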

[7] = molecular target: Signal transducer and activator of transcription 3 (Homo sapiens) (UniProt P40763); experiment: ATG_STAT3_CIS: Attagene CIS-FACTORIAL HepG2 Assay for human Signal Transducer and Activator of Transcription 3 (STAT3) (AID 2282963); conditions: HepG2, Attagene cis-factorial STAT3 reporter transcription; actives raise or lower the signal
How it was run: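 Fluorescence intensity of 6-FAM-labelled reporter fragments, separated by capillary electrophoresis after RT-PCR, gave the signal. Cells were HepG2 transfected with cis-element reporter units and treated 24 h; fitting was bidirectional relative to DMSO.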

[8] = ATG_TA_CIS: Attagene CIS-FACTORIAL HepG2 Assay for human TA Basal Promoter (AID 2282964); conditions: HepG2 Attagene CIS-factorial TA basal promoter reporter; actives raise or lower the signal
How it was run: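 Fluorescence from labelled RT-PCR reporter fragments, separated by capillary electrophoresis, gives the signal. Cells: HepG2 transiently carrying multiple reporter units, 24 h chemical dosing. Gain or loss relative to DMSO.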

[9] = ATG_TCF_b_cat_CIS: Attagene CIS-FACTORIAL HepG2 Assay for human T-Cell-Factor with beta-catenin (TCF/b-cat) (AID 2282965); conditions: HepG2 TCF/beta-catenin cis-reporter transcription, actives raise or lower the signal
How it was run: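 HepG2, transient MRTU transfection, cis-element-driven reporters (endogenous TFs). 24 h compound exposure. Readout: reporter mRNA by RT-PCR + 6-FAM primer extension, HpaI digest, capillary electrophoresis. Gain/loss fit vs DMSO baseline.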

[10] = ATG_TAL_CIS: Attagene CIS-FACTORIAL HepG2 Assay for human TAL Basal Promoter (AID 2282966); conditions: HepG2 Attagene cis-factorial TAL promoter reporter; actives raise or lower the signal;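 also: background control endpoint measuring basal TAL promoter reporter mRNA not a specific factor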
How it was run: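 Transiently transfected HepG2 (cis-regulated reporter units), 24 h treatment, mRNA read by fluorescent CE after RT-PCR; bidirectional fit, DMSO baseline.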

[11] = ATG_TGFb_CIS: Attagene CIS-FACTORIAL HepG2 Assay for human Transforming Growth Factor (TGF) (AID 2282967); conditions: HepG2 Attagene CIS TGFb reporter, mRNA transcription; actives raise or lower the signal
How it was run: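 Bidirectional fitting relative to DMSO gave the endpoint. Underlying data: reporter mRNA from HepG2 cells carrying transiently transfected cis-regulated reporter constructs, harvested 24 h after dosing and analyzed by RT-PCR and capillary electrophoresis.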

[12] = molecular target: Nuclear receptor subfamily 1 group I member 3 (Homo sapiens) (UniProt Q14994); experiment: ATG_CAR_TRANS: Attagene TRANS-FACTORIAL HepG2 Assay for human Constitutive Androstane Receptor (CAR) (AID 2282969; active = hit-call score of the fitted dose curve at least 0.9, where 1 is the maximum;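 also: activators raise reporter mRNA above DMSO so AC50 marks induction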); conditions: HepG2 Attagene TRANS-FACTORIAL CAR reporter
How it was run: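 Transiently transfected HepG2, multiplex TRANS reporters (CAR-Gal4 chimera driving GAL4-UAS reporter). 24 h dosing. Readout: reporter transcript by RT-PCR + capillary electrophoresis, fluorescence intensity; positive direction vs DMSO.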

[13] = molecular target: Estrogen receptor (Homo sapiens) (UniProt P03372); experiment: ATG_ERa_TRANS: Attagene TRANS-FACTORIAL HepG2 Assay for human Estrogen Receptor alpha (ERa) (AID 2282970; active = hit-call score of the fitted dose curve at least 0.9, where 1 is the maximum); conditions: HepG2 Attagene TRANS ERa GAL4 reporter, mRNA
How it was run: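 One of 30 multiplexed endpoints from a HepG2 TRANS system, this one reports ERa-Gal4-driven reporter mRNA. Transcripts were quantified 24 hours post-dosing by fluorescent RT-PCR and capillary electrophoresis, with activity scored as induction over DMSO.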

[14] = molecular target: Steroid hormone receptor ERR1 (Homo sapiens) (UniProt P11474); experiment: ATG_ERRa_TRANS: Attagene TRANS-FACTORIAL HepG2 Assay for human Estrogen-Related Receptor alpha (ERRa) (AID 2282971; active = hit-call score of the fitted dose curve at least 0.9, where 1 is the maximum); conditions: HepG2 Attagene TRANS reporter, ERRa transactivation
How it was run: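 HepG2 cells transiently transfected with multiplexed GAL4-UAS reporter units reading chimeric ERRa-Gal4 activity; 24 h compound exposure. Reporter mRNA measured by RT-PCR, 6-FAM labelling, HpaI digest and capillary electrophoresis; gain of signal fitted versus DMSO baseline.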

[15] = molecular target: X-box-binding protein 1 (Homo sapiens) (UniProt P17861); experiment: ATG_Xbp1_CIS: Attagene CIS-FACTORIAL HepG2 Assay for human X-box Binding Protein 1 (XBP1) (AID 2282972); conditions: HepG2 XBP1 cis-element reporter, Attagene multiplex; actives raise or lower the signal
How it was run: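 Changes in reporter transcript abundance, read by RT-PCR and capillary electrophoresis, reflect endogenous transcription factor activity. Transfected HepG2 cells received compound for 24 hours; DMSO defined baseline for bidirectional analysis.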

[16] = ATG_M_19_TRANS: Attagene TRANS-FACTORIAL HepG2 Assay for M19 Transcription Factor (Internal Marker) (AID 2282974; active = hit-call score of the fitted dose curve at least 0.9, where 1 is the maximum); conditions: HepG2 Attagene TRANS-FACTORIAL M19 internal marker reporter
How it was run: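 Using RT-PCR and capillary electrophoresis, reporter mRNA from transiently transfected human HepG2 cells was quantified following 24 h exposure; activity was fitted in the positive direction against DMSO.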

[17] = ATG_VDRE_CIS: Attagene CIS-FACTORIAL HepG2 Assay for human Vitamin D Receptor Element (VDRE) (AID 2282968); conditions: HepG2 VDRE cis-reporter transcription, actives raise or lower the signal
How it was run: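 Compounds were applied for 24 h to HepG2 cells transfected with promoter-regulated reporter units. Total RNA was reverse-transcribed, and reporter amplicons were fluorescently labelled and sized by capillary electrophoresis.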

[18] = ATG_GAL4_TRANS: Attagene TRANS-FACTORIAL HepG2 Assay for GAL4 (Internal Marker) (AID 2282976; active = hit-call score of the fitted dose curve at least 0.9, where 1 is the maximum); conditions: HepG2 Attagene TRANS GAL4 internal marker reporter
How it was run: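 HepG2 cells transiently transfected with multiplexed GAL4-UAS reporter constructs were dosed for 24 h. Reporter mRNA was measured by RT-PCR, 6-FAM primer extension, HpaI digestion and capillary electrophoresis, and gain of signal was fitted relative to DMSO.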

[19] = molecular target: Estrogen-related receptor gamma (Homo sapiens) (UniProt P62508); experiment: ATG_ERRg_TRANS: Attagene TRANS-FACTORIAL HepG2 Assay for human Estrogen-Related Receptor gamma (ERRg) (AID 2282977; active = hit-call score of the fitted dose curve at least 0.9, where 1 is the maximum;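 also: hits increase reporter signal over DMSO so potencies reflect activators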); conditions: HepG2 Attagene TRANS reporter, ERRg transactivation
How it was run: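 Exogenous NR-Gal4 chimera activity measured as reporter transcript induction after 24 h in transiently transfected HepG2 cells. RNA reverse-transcribed, PCR-amplified, 6-FAM-labelled and resolved by capillary electrophoresis; increase over DMSO baseline.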

Measured: AC50

Transcription factor Sp1 (Homo sapiens), sequence (P08047 whole entry, looked up, the tested form may be a part): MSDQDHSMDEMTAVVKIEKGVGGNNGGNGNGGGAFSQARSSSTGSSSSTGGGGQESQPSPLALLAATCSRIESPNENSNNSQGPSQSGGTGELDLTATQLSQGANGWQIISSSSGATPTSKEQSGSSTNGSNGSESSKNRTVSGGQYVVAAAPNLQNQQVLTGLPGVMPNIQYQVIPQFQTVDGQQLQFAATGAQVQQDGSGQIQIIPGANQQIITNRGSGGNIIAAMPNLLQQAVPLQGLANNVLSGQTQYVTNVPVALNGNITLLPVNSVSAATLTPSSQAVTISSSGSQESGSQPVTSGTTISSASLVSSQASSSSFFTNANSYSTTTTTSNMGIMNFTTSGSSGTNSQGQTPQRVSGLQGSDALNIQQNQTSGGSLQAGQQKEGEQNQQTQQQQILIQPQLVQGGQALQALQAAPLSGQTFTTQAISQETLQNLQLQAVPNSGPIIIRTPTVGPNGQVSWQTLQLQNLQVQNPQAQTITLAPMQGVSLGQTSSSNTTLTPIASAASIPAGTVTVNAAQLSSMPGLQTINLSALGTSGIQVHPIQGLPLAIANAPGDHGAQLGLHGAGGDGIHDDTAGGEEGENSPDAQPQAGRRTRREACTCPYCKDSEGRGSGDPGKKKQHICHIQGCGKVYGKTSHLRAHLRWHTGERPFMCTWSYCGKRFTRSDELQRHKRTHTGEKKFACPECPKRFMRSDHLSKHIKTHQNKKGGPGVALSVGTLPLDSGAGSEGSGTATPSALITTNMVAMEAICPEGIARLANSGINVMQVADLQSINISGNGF
X-box-binding protein 1 (Homo sapiens), sequence (P17861 whole entry, looked up): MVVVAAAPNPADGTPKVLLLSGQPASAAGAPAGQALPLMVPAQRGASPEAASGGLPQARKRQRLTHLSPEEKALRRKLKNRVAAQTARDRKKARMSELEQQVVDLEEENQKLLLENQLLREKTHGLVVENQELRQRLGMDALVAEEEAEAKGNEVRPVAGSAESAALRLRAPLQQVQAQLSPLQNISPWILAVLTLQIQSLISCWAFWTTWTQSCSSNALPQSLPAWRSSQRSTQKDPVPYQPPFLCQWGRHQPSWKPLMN
Steroid hormone receptor ERR1 (Homo sapiens), sequence (P11474 whole entry, looked up, the tested form may be a part): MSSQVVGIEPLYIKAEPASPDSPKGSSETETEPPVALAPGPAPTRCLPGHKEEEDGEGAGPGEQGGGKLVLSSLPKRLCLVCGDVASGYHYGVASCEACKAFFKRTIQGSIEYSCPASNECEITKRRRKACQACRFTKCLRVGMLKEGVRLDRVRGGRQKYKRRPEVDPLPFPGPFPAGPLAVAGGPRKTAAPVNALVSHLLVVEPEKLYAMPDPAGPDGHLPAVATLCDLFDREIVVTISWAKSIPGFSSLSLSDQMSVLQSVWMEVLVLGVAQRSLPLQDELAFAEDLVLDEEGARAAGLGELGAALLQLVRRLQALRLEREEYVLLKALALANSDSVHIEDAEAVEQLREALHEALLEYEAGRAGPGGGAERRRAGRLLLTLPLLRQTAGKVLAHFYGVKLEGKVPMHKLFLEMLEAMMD
Paired box protein Pax-6 (Homo sapiens), sequence (P26367 whole entry, looked up): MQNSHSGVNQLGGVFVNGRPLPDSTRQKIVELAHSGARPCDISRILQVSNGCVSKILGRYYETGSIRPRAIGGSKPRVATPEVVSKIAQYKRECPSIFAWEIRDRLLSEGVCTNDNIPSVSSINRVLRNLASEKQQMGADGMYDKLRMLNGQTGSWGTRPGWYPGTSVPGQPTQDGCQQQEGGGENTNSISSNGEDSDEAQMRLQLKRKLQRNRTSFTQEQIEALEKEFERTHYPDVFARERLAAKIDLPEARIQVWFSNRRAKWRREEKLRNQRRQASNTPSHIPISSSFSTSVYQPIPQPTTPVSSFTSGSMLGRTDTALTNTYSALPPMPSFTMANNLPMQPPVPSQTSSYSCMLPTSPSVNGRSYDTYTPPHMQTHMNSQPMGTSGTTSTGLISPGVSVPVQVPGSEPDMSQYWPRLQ
Nuclear receptor subfamily 1 group I member 3 (Homo sapiens), sequence (Q14994 whole entry, looked up, the tested form may be a part): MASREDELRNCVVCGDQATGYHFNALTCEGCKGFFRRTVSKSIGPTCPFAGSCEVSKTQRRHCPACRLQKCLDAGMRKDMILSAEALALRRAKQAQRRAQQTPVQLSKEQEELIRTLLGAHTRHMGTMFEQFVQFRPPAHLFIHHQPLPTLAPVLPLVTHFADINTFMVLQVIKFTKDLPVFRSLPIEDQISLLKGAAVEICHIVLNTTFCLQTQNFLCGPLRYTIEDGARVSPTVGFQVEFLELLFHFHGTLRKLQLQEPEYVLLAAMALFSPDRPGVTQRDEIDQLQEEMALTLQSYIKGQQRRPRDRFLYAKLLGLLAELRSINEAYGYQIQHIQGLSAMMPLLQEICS
Signal transducer and activator of transcription 3 (Homo sapiens), sequence (P40763 whole entry, looked up, the tested form may be a part): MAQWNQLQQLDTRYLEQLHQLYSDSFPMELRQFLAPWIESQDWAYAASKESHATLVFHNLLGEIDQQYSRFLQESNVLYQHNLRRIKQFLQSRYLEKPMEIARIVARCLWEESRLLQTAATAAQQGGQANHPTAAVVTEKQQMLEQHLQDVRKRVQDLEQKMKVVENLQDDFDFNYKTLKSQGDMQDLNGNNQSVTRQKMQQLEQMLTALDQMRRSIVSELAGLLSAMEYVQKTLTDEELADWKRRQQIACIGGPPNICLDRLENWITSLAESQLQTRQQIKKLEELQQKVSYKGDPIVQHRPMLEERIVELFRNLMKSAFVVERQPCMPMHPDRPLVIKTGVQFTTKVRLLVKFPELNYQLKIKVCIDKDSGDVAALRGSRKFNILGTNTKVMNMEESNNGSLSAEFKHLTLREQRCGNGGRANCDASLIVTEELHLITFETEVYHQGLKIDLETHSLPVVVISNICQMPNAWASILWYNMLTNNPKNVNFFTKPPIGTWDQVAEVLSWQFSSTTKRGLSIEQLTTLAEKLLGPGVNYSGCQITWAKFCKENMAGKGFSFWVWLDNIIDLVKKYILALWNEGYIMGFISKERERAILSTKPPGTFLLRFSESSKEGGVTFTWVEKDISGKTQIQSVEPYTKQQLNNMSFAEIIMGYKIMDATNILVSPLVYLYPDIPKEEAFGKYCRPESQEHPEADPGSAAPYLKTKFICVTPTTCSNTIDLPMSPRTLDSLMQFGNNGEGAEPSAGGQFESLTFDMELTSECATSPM
Estrogen receptor (Homo sapiens), sequence (P03372 whole entry, looked up, the tested form may be a part): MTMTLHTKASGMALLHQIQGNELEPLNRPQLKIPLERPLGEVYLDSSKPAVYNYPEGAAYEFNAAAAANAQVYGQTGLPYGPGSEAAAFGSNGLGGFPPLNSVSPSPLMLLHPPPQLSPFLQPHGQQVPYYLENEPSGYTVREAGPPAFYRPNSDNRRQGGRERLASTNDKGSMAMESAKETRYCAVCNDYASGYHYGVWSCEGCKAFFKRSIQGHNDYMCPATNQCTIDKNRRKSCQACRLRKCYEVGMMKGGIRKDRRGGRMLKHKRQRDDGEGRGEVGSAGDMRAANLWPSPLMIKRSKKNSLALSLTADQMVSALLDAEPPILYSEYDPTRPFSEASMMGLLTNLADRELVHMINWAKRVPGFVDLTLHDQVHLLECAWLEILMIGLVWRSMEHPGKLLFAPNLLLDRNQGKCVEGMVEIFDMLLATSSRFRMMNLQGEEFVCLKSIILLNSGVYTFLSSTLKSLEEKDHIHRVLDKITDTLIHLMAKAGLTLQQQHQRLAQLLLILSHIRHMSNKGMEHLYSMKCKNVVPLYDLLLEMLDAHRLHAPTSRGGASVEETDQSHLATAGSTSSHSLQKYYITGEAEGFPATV
Estrogen-related receptor gamma (Homo sapiens), sequence (P62508 whole entry, looked up, the tested form may be a part): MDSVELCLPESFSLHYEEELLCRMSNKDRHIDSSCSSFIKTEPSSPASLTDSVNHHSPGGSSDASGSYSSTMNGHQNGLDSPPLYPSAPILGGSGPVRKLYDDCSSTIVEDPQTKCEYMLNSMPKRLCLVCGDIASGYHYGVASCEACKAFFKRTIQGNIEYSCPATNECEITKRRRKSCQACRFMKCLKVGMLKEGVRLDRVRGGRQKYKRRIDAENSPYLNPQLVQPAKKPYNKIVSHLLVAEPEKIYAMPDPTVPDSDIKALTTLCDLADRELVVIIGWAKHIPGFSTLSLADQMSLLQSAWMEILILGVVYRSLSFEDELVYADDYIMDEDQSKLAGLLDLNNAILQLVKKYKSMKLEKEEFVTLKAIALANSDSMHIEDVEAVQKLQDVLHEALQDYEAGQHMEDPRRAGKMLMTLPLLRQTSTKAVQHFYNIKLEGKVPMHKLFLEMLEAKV

Cc1c(C)c([N+](=O)[O-])c(C(C)(C)C)c([N+](=O)[O-])c1C
not listed: [17] | [18] | [19]
inactive: all other assays above

CCC(CC)C(=O)O
not listed: [7] | [9] | [12] | [13] | [14] | [18] | [19]
inactive: all other assays above

C[C@]12C=CC(=O)C=C1CC[C@@H]1[C@@H]2[C@@H](O)C[C@@]2(C)[C@H]1CC[C@]2(O)C(=O)CO
not listed: [2] | [12] | [13] | [17]
inactive: all other assays above

COC(=O)C1=C(C)NC(C)=C(C(=O)OCC(C)C)C1c1ccccc1[N+](=O)[O-] (stereo not drawn)
inactive: [1] | [5] | [6] | [9] | [10] | [11] | [12] | [15] | [18]

CC(C)C(=O)C(C)C
active: [1] 42.4 µM | [4] 19.5 µM | [17] 55.2 µM | [15] 34.7 µM
inactive: [2] | [5] | [6] | [8] | [10] | [14] | [16]
